Hits are enriched below; roughly 9.2% of the tested compounds scored in any of these assays.
SMN2 splice up = enhancers of SMN2 splice variant expression; 210,000 compounds, 2.8% hits; HEK293 SMN2-luciferase splicing reporter, luminescence, 30-36 h; Potency, µM (doses to about 46.1 µM), for the others: top-dose activity change, positive = activation, most hits filed as activators; note: % of control where 0% means no effect; nearly all actives have a fitted effect of over 55% in size
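HEK293 cells carry an SMN2 […]–luciferase reporter in which exon 7 inclusion puts luciferase in frame. Cells were plated 10-12 h before compound addition, then incubated 30-36 h at 37C. ONE-Glo luminescence was read; sodium butyrate at 4.5 mM final served as control.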
Rab9 prom act = activates the Rab9 promoter. AID 485297. 320,000 compounds, 2.8% hits. Huh7 Rab9 promoter-luciferase reporter, luminescence, 24 h. Potency, µM (doses to about 9.22 µM), for inactives: at the top dose activation, negative = inhibition, actives largely listed as activators; note: % of control where 0% means no effect; nearly all actives have a fitted effect of over 60% in size
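Using Huh7 cells stably transfected with Rab9 promoter–luciferase, compounds were incubated 24 h at 37 °C, 5% CO2; luciferase luminescence was read 10 min after reagent addition.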
FLuc modulator = counter-screen for miR-21 project: firefly luciferase inhibitors or activators | Potency, µM (highest dose often 57.5 µM), for the others: top-dose activity change, negative = inhibition, usual class: inhibitors | P08659 | 360,000 compounds, 6.9% hits | purified FLuc, Km substrates, luminescence inhibition | AID 588342;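 note: plate controls were vehicle for no effect and reference inhibitor for full effect; nearly all actives have a fitted effect of over 55% in size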
Target sequence (P08659 whole entry, looked up): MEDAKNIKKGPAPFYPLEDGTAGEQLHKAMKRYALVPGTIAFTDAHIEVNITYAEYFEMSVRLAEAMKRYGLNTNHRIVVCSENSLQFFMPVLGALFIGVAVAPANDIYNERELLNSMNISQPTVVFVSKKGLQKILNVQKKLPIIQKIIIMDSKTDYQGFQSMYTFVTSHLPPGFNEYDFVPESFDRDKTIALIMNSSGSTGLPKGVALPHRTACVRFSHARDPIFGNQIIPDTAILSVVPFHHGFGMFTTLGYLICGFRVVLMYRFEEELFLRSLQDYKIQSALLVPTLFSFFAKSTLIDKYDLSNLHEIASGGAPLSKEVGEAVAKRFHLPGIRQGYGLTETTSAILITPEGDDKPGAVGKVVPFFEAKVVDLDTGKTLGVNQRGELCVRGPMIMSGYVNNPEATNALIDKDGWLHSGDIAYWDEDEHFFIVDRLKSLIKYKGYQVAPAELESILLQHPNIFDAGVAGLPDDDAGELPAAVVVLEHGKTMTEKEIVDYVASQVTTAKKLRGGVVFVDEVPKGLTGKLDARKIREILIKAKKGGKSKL
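Biochemical qHTS of compounds, final roughly 60 µM downward over six points, against 10 nM purified firefly luciferase using Km concentrations of substrates (10 uM D-luciferin, 10 uM ATP) in Tris acetate pH 7.5 buffer; luminescence output.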
NPC1 promoter act = activators of NPC1 promoter; Huh7 NPC1 promoter luciferase reporter, 24 h; Potency, µM (top dose mostly 9.22 µM), without a hit: at the highest dose activation, actives largely listed as activators; 320,000 compounds, 2.4% hits; note: % of control where 0% means no effect; nearly all actives have a fitted effect of over 60% in size
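Compounds in DMSO were transferred onto Huh7 NPC1-luciferase reporter cells pre-incubated 2 h; after 24 h at 37 °C, Amplite reagent was dispensed and luminescence recorded 10 min later.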
ELG1 repair inh = blocks ELG1-dependent DNA repair in HEK293T cells; HEK293T ELG1-luciferase reporter, luminescence, 16 h; DNA damage induced by 5-fluorouridine; Potency, µM (top dose mostly 46.1 µM), inactives show top-dose activity change, negative = inhibition, hits mostly inhibitors; 330,000 compounds, 2.3% hits; AID 504467; note: % is set by controls: 0 for no effect and ±100 for the full control effect; nearly all actives have a fitted effect of over 55% in size
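Quantitative HTS, concentration-response format. 2,000 cells/well co-treated with 5-fluorouridine and compound, 16 hr in 5% CO2 at 37 °C; ONE-Glo luminescence read after 30 min.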
ELG1 genotoxic = genotoxicity induction in ELG1-luciferase HEK293T cells; HEK293T ELG1-luciferase reporter, luminescence, 16 h; Potency, µM (top dose mostly 46 µM), for inactives: at the highest dose activity change, positive = activation, actives largely listed as activators; 330,000 compounds, 1.3% hits; AID 504466; note: % of control where 0% means no effect; nearly all actives have a fitted effect of over 60% in size
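HEK293T cells expressing luciferase-tagged ELG1 were treated with compound or DMSO for 16 hr at 37°C. Luciferase activity was then read after 30 min with ONE-Glo at room temperature; rising signal flags genetic stress.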
Active calls of the source: *; ? = inconclusive; . = no result given; [ ] = another dose, or the depositor's remark. Calls come from the whole dose curve; as a rule, active = well fitted curve in the direction sought with a large enough effect; inconclusive = small, poorly fitted or top-dose-only effect, or another doubt; inactive = no such curve, though single readings can be large; an effect the other way counts as inactive or inconclusive. Potency is the fitted concentration of half-maximal effect.

SMILES	SMN2 splice up	Rab9 prom act	FLuc modulator	NPC1 promoter act	ELG1 repair inh	ELG1 genotoxic
O=C(NC1CCCCCC1)c1c2c(nc3ccccc13)CCN(Cc1ccccc1)C2	8%	-1%	3%	-1%	?	-7%
CC(=O)c1cccc(NC(=O)c2ccc(NS(C)(=O)=O)cc2)c1	11%	6%	-19%	2%	?	1%
CCN(Cc1ccccc1)c1ncnc2c1nnn2C	.	.	-8%	.	.	.
Cc1ccc(-c2nc3ccccc3[nH]2)cn1	.	?	15µM*	?	?	?
O=C(Nc1ccc2nsnc2c1)c1cccs1	-6%	17%	-19%	23%	?	-4%
COc1ccc(Nc2nc(CN3CCOCC3)nc3sc4c(c23)CCC(C)C4)cc1OC (stereo unspecified)	0%	0%	-14%	-7%	6.5µM*	2%
NNC(=O)c1ccc(COc2ccc(Br)cc2)o1	.	1%	-8%	12%	-15%	-3%
CCN(CC)CCNC(=O)c1cc2c(-c3cccc(OC)c3)nn(C)c2s1	-69%	-10%	3%	1%	?	5%
CCc1ccccc1NC(=O)c1sc2nc3n(c(=O)c2c1C)CCC3	.	.	5%	.	.	.
C[C@@H]1CC[C@H](O)/C=C/C(=O)O[C@H](C)CC[C@H](O)/C=C/C(=O)O1	.	-5%	0%	-5%	1%	-8%
CCN(CC)c1ccc(NC(=O)c2cc3c(OC)cccc3[nH]2)cc1	.	5%	7.6µM*	-3%	-2%	-1%
CCc1ccc(-n2nc3cc(C)c(NC(=O)c4ccccc4C)cc3n2)cc1	11%	.	?	.	.	.
CC(=O)c1cccc(NC(=O)CCCOc2ccc(C)cc2)c1	-20%	9%	-13%	0%	0%	-2%
CC(=O)Oc1ccc2c(c1)O/C(=C\c1ccncc1)C2=O	.	1%	?	-3%	9%	1%
COc1ccc(Br)cc1C(=O)NC(=S)Nc1ccc(CN2CCOCC2)cc1	.	-1%	-12%	-6%	?	-12%
CCc1ccc2c(c1)[C@H]1OCC[C@H]1[C@@H](c1cccs1)N2	-23%	-22%	15µM*	-16%	-1%	3%
Cc1cc(-c2ccc(C)c(S(=O)(=O)N3CCN(c4cccc(C(F)(F)F)c4)CC3)c2)on1	.	.	-1%	.	.	.
Nc1ccc[n+](CC(=O)c2ccccc2)c1	.	4%	5%	-3%	-31%	0%
CCc1ccc(S(=O)(=O)c2nnn3c2nc(N2CCOCC2)c2sccc23)cc1	.	.	2%	.	.	.
O=C(NNc1nc2c(F)cccc2s1)c1cc(=O)c2ccccc2o1	.	?	5.4µM*	?	?	?
CC(C)(C)C(=O)Nc1cccc(OC(F)(F)C(F)Cl)c1 (stereo unspecified)	-2%	-3%	-11%	2%	-2%	2%
COc1ccccc1Nc1nn2c(=O)c3ccc(C(=O)N4CCC(C)CC4)cc3nc2s1	.	-5%	-19%	-9%	15µM*	-8%
NC(=O)N/N=C/c1cn(-c2ccccc2)nc1-c1cccnc1	.	-2%	9.5µM*	1%	17%	6%
COc1cc(CNC(=O)c2ccc(Cn3nc(C)c(Cl)c3C)o2)cc(OC)c1	7%	-1%	-2%	-1%	18µM*	-12%
Cc1cc(N2CCN(c3ccccc3Cl)CC2)n2cc(-c3ccccc3)nc2n1	-7%	-8%	?	1%	?	-21%
SMILES	SMN2 splice up	Rab9 prom act	FLuc modulator	NPC1 promoter act	ELG1 repair inh	ELG1 genotoxic
Cn1cccc1C(=O)N1CCC2(CCN(Cc3nccs3)CC2)CC1	-16%	.	.	.	.	.
Nc1ccc(C(=O)N/N=C/c2c[nH]c3ccccc23)cc1	.	3%	13µM*	6%	19%	6%
O=C1c2ccccc2C(=O)C1(CO)c1ccccc1	166%	?	15µM*	26%	?	-8%
O=C(CNC(=O)c1ccccc1O)N/N=C/c1cc(Br)ccc1OC(=O)/C=C/c1ccco1	-103%	-23%	-11%	-40%	4.1µM*	-4%
CN(C)S(=O)(=O)c1ccc(C(=O)Nc2cccc(C(=O)N3CCOCC3)c2)cc1	.	1%	-2%	0%	-11%	-3%
COc1ccc(-c2ncccc2OC(=O)C23CC4CC(CC(C4)C2)C3)cc1	8%	-2%	2%	7%	9%	2%
O=C(NCCSc1ccc(Br)cc1)c1ccccc1	-4%	1%	-11%	-2%	1%	1%
CCCN(C(=O)CCc1nc(-c2ccc(C)cc2)no1)c1ccc(OCC)cc1	-24%	.	-2%	.	.	.
COc1cccc(/C=N/NC(=O)CSc2nnc(C)n2-c2ccccc2)c1O	-25%	-3%	17µM*	-9%	-15%	-4%
O=C(Nc1ccc2c(c1)OCO2)c1noc2c1CCCC2	.	0.63µM*	1.5µM*	0.79µM*	?	0.65µM*
CC(C)CN1CCC(=O)N(CCSc2ccccc2)CC1	.	1.6µM*	24µM*	1.6µM*	?	?
COc1ccccc1NS(=O)(=O)c1cc2c3c(c1)CCN3C(=O)CC2	.	-8%	0%	-5%	?	?
COc1ccc2c(c1)C(=O)[C@H](OC(=O)NCCc1ccc(OC)c(OC)c1)[C@@H](c1ccc(OC)c(Br)c1)O2	15%	.	.	.	.	.
Cc1c(NC(=O)CSc2nnc3c4ccccc4n(CCc4ccccc4)c3n2)c(=O)n(-c2ccccc2)n1C	3.2µM*	13%	6%	-5%	?	-12%
Nc1ccc2oc(-c3cccc(Br)c3)nc2c1	14µM*	1.1µM*	2.7µM*	1.1µM*	?	2µM*
COc1ccc(CCNC(=O)C(=O)NCC(c2ccco2)S(=O)(=O)c2ccc(C)cc2)cc1 (stereo unspecified)	.	.	-1%	.	.	.
CC(C)c1ccc(N(C(=O)c2ccc3c(c2)OCO3)C2C=CS(=O)(=O)C2)cc1 (stereo unspecified)	.	0%	-1%	0%	-2%	-2%
Cc1occc1C(=O)N/N=C/C(Br)=C\c1ccccc1	.	0.89µM*	2.1µM*	2.5µM*	?	?
Cc1cccc(/C(N)=N/OC(=O)c2ccoc2C)c1	.	1.3µM*	3.8µM*	1.1µM*	?	?
CCN(CC)C(=O)CSc1ncccc1-c1nc2ccccc2[nH]1	.	1%	24µM*	1%	?	5%

Assay outcomes as filed in PubChem.
